In assay [1] the target is Ribosomal protein S6 kinase alpha-6 (Homo sapiens) (UniProt Q9UK32). As to conditions: at 1 µM.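 Further: each value is a mean inhibition of RSK4 from a GSK PKIS panel screen.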
Assay [2] has as its target T1, Serine/threonine-protein kinase Sgk1 (Homo sapiens) (UniProt O00141).
T1 sequence (whole entry): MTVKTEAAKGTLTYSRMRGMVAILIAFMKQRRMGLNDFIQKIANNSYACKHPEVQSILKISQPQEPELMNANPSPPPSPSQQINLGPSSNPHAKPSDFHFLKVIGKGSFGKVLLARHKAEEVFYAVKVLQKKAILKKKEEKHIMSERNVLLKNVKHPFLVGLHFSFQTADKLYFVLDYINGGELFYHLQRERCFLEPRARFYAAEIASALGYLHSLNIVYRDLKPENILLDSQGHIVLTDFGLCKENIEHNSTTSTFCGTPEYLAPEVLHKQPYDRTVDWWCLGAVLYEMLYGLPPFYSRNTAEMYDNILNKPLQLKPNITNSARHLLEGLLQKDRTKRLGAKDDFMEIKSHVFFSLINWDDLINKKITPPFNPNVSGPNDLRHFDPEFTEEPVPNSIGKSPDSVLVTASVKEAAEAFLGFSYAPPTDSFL
As to conditions: at 0.1 µM.

In assay [3] the target is T1, Serine/threonine-protein kinase Sgk1 (Homo sapiens). As to conditions: at 1 µM.
The target of assay [4] is T2, Serine/threonine-protein kinase Sgk2 (Homo sapiens) (UniProt Q9HBY8).
T2 sequence (whole entry): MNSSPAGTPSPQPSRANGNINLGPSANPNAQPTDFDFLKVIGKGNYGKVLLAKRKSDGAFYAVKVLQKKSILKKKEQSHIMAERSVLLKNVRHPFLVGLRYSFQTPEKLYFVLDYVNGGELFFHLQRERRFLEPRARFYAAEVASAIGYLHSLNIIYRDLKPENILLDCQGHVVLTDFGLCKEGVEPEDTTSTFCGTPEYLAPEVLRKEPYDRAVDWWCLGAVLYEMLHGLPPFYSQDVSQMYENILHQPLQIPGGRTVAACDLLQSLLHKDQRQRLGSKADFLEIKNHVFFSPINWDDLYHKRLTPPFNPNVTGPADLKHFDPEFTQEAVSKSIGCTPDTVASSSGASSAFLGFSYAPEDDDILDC
As to conditions: at 0.1 µM.

The target in assay [5] is T2, Serine/threonine-protein kinase Sgk2 (Homo sapiens). As to conditions: at 1 µM.
Assay [6] concerns the target T3, Serine/threonine-protein kinase Sgk3 (Homo sapiens) (UniProt Q96BR1).
T3 sequence (whole entry): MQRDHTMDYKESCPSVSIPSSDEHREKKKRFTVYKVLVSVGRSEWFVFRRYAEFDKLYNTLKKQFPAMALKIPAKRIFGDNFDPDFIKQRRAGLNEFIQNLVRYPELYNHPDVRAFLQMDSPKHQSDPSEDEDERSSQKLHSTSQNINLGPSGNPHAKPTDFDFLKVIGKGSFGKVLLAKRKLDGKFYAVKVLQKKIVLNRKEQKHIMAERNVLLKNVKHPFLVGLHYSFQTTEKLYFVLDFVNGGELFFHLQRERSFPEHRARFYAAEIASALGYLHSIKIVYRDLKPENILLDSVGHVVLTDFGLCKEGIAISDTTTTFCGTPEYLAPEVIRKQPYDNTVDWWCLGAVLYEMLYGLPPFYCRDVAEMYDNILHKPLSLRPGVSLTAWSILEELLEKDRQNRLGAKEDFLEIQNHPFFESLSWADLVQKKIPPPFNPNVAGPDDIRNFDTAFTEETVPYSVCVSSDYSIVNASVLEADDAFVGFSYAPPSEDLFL
As to conditions: at 0.1 µM.

Assay [7] concerns the target T3, Serine/threonine-protein kinase Sgk3 (Homo sapiens). As to conditions: at 1 µM.
The target of assay [8] is 5'-AMP-activated protein kinase catalytic subunit alpha-1 (Homo sapiens) (UniProt Q13131). As to conditions: at 0.1 µM.
Chain of 5'-AMP-activated protein kinase catalytic subunit alpha-1 (Homo sapiens) (Q13131 whole entry, looked up): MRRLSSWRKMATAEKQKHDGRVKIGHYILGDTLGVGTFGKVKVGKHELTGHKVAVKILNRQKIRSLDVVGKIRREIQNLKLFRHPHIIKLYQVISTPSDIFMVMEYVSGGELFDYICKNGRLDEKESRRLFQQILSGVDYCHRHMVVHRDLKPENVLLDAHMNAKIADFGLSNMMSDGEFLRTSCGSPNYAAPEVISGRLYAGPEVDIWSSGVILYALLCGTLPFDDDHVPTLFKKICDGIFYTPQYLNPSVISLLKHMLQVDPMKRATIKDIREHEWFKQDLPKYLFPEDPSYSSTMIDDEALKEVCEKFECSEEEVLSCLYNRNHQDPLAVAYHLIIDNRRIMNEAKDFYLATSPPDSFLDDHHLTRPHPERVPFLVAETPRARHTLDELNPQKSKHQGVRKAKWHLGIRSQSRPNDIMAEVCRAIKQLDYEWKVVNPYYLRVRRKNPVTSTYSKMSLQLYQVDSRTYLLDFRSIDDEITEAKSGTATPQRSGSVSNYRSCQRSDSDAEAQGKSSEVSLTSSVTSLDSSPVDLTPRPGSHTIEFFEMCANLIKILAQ
Assay [9] shares this target. As to conditions: at 1 µM.
In assay [10] the target is 5'-AMP-activated protein kinase catalytic subunit alpha-2 (Homo sapiens) (UniProt P54646). As to conditions: at 0.1 µM.
Chain of 5'-AMP-activated protein kinase catalytic subunit alpha-2 (Homo sapiens) (P54646 whole entry, looked up): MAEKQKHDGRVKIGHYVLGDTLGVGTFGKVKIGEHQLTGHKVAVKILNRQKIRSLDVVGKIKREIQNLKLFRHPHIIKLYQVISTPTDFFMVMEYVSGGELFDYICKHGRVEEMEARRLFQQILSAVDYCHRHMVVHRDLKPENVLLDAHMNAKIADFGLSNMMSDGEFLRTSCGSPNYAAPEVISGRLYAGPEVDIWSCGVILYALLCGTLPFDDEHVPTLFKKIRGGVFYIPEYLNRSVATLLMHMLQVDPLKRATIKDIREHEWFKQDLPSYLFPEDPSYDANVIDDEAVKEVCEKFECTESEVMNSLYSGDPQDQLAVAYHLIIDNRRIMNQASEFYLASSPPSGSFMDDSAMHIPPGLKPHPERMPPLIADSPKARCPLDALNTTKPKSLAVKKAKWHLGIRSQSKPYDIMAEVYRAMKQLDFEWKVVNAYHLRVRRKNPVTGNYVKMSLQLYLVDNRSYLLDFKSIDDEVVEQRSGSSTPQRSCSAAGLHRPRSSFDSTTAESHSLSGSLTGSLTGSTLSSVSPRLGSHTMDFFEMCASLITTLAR
Assay [11] shares this target. As to conditions: at 1 µM.
The target in assay [12] is T4, NUAK family SNF1-like kinase 1 (Homo sapiens) (UniProt O60285).
T4 sequence (whole entry): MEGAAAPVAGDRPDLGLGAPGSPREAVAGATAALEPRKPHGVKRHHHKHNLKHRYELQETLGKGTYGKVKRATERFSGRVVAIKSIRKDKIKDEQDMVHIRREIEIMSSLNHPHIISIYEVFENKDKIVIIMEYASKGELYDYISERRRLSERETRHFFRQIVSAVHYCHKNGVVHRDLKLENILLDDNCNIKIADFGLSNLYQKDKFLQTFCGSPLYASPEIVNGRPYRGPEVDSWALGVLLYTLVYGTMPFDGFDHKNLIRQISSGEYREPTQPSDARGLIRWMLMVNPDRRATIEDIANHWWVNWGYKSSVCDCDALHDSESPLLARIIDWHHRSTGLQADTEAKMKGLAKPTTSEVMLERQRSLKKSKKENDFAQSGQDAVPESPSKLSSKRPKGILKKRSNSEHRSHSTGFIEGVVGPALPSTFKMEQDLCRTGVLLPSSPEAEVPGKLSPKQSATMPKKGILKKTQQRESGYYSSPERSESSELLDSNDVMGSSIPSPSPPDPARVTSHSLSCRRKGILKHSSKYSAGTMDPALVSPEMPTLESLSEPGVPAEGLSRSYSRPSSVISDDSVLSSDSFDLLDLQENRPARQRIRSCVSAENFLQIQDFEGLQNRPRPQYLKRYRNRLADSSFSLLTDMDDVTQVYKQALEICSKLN
As to conditions: at 0.1 µM.

In assay [13] the target is T4, NUAK family SNF1-like kinase 1 (Homo sapiens). As to conditions: at 1 µM.
For assay [14], the target named is T5, Serine/threonine-protein kinase BRSK1 (Homo sapiens) (UniProt Q8TDC3).
T5 sequence (whole entry): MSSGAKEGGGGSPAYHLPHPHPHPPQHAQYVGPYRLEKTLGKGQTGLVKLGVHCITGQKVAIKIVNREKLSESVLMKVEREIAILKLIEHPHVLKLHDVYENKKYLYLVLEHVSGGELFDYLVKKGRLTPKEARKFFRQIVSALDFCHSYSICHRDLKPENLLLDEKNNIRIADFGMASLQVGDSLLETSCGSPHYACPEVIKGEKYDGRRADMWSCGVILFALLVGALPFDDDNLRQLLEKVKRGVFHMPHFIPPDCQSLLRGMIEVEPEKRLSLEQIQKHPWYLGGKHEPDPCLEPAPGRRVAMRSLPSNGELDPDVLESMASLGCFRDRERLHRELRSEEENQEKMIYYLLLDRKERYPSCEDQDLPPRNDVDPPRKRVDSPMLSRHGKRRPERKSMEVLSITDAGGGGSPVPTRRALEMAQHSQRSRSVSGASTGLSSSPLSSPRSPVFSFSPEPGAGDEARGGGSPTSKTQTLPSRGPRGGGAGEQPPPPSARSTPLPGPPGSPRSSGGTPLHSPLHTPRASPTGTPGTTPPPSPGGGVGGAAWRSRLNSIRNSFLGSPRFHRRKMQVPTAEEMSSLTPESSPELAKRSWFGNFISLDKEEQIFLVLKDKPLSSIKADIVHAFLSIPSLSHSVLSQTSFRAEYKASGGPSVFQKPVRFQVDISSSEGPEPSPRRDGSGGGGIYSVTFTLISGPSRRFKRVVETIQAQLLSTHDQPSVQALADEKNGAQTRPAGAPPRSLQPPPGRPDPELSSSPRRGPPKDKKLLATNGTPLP
As to conditions: at 0.1 µM.

For assay [15], the target named is T5, Serine/threonine-protein kinase BRSK1 (Homo sapiens). As to conditions: at 1 µM.
The target in assay [16] is T6, Serine/threonine-protein kinase BRSK2 (Homo sapiens) (UniProt Q8IWQ3).
T6 sequence (whole entry): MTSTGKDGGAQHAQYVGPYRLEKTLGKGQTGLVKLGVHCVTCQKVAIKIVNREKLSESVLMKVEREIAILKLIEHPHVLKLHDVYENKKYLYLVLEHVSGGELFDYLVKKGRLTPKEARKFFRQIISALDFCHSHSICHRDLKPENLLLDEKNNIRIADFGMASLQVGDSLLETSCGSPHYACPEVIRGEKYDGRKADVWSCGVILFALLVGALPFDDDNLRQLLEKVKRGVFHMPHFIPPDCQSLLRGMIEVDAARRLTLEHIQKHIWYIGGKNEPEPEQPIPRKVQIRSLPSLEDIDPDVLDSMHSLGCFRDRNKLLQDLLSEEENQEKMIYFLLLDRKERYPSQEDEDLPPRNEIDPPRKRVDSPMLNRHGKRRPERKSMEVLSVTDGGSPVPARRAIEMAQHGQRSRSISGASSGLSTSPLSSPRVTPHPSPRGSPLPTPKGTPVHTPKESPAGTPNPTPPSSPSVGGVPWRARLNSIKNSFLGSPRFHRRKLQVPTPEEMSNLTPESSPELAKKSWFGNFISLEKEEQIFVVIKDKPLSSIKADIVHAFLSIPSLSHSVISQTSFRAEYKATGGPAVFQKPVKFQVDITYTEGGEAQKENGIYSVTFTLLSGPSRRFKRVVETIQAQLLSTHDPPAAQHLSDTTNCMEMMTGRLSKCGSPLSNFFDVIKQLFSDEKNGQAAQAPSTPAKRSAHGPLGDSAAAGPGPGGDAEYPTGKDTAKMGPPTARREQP
As to conditions: at 0.1 µM.

The target in assay [17] is T6, Serine/threonine-protein kinase BRSK2 (Homo sapiens). As to conditions: at 1 µM.
The target of assay [18] is Calcium/calmodulin-dependent protein kinase type 1D (Homo sapiens) (UniProt Q8IU85). As to conditions: at 0.1 µM.
Chain of Calcium/calmodulin-dependent protein kinase type 1D (Homo sapiens) (Q8IU85 whole entry, looked up): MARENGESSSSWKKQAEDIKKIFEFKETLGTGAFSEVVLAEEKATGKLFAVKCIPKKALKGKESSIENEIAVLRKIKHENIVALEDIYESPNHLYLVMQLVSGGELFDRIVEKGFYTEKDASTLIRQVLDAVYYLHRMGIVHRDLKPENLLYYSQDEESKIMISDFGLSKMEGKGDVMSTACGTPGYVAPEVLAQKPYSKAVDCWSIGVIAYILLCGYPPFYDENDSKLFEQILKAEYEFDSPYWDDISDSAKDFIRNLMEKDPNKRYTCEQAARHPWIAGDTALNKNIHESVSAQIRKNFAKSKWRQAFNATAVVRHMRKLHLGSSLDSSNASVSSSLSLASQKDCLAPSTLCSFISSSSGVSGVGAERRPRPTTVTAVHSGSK
Assay [19] has the same target. As to conditions: at 1 µM.
Assay [20] deals with Calcium/calmodulin-dependent protein kinase type II subunit alpha (Homo sapiens) (UniProt Q9UQM7). As to conditions: at 0.1 µM.
Chain of Calcium/calmodulin-dependent protein kinase type II subunit alpha (Homo sapiens) (Q9UQM7 whole entry): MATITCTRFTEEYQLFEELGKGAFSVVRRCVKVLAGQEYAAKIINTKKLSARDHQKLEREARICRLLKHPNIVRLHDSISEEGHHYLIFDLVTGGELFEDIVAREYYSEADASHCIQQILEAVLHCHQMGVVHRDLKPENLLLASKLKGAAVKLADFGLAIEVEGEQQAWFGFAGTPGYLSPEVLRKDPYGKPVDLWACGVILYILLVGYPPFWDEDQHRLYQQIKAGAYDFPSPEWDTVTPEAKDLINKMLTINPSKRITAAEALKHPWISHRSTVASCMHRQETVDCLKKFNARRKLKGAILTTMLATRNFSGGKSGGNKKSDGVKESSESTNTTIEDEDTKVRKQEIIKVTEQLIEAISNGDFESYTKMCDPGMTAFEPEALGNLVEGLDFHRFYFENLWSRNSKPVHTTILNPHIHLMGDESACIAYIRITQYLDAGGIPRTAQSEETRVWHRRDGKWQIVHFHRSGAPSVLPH

Chain of Ribosomal protein S6 kinase alpha-6 (Homo sapiens) (Q9UK32 whole entry): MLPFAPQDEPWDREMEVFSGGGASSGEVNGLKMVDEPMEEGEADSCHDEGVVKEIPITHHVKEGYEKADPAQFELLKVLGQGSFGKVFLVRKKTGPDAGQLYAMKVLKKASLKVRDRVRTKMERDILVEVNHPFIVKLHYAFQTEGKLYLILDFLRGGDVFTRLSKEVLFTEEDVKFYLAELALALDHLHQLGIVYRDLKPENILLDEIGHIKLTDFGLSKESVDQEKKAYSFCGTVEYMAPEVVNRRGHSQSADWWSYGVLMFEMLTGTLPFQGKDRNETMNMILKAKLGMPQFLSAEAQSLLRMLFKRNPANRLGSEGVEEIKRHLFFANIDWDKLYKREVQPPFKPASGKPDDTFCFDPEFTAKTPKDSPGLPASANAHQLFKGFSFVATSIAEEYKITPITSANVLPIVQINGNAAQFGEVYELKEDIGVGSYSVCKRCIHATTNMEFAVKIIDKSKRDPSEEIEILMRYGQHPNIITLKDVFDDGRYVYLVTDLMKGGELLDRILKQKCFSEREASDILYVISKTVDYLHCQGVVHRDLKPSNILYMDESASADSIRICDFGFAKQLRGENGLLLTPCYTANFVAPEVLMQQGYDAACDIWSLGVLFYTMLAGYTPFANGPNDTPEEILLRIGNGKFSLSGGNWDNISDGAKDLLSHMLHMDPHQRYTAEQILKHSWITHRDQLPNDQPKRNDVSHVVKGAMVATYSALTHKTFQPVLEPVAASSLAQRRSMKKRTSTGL

Regarding `CN1CCC(n2cnc(-c3ccc(F)cc3)c2-c2ccnc(N)n2)CC1`, the inhibition in assay [1] is 3.17%; in [2], 2.03%; in assay [3] it was 5.81%; in assay [4], 0.15%; in assay [5], 7.47%; in [6] it was 2.25%. Moreover, the inhibition in assay [7] is 2.99%; in [8], 2.2%; in assay [9] it was 7.91%; in assay [10], -1.23%; in assay [11], 3.56%; in [12], -0.55%. The inhibition amounted to 5.58% in assay [13]; 1.29% in [14]; 1.45% in [15]; 1.08% in [16]; 7.04% in assay [17]; 0.79% in assay [18]. Also, the inhibition was 1.05% in [19] and 2.13% in [20].

Take `CCn1c(-c2nonc2N)nc2c(C#CC(C)(C)O)ncc(OC3CCNCC3)c21`: the inhibition in [1] came out at 5.51%; in assay [2] it was 2.06%; in assay [3] it was 4.36%; in assay [4], 5.71%; in assay [5] it was 16.4%; in assay [6] it was 11.2%. For the same compound, the inhibition is 53.4% in assay [7]; 40.5% in [8]; 82.6% in assay [9]; 12.1% in assay [10]; 43.3% in [11]; 6.16% in assay [12]. The inhibition in [13] is 42.9%; in assay [14] it was 1.45%; in [15], 10.5%; in assay [16] it was 2.8%; in [17] it was 19.2%; in [18], 1.83%. Moreover, the inhibition in assay [19] was 8.97%; in assay [20], 3.85%.

For the compound `O=C(Nc1n[nH]c2cc(-c3ccc(F)cc3)ccc12)C1CC1`, the inhibition in [1] amounted to 4.8%; in [2], 2.59%; in assay [3] it was 3.89%; in [4] it was 3.3%; in [5], 6.36%; in [6], 3.83%. For the same compound, the inhibition in [7] turned out to be 8.97%; in [8], 1.21%; in assay [9] it was 4.56%; in [10], 3.71%; in [11] it was 6.01%; in [12] it was 0.71%. Further, the inhibition in assay [13] was 2.52%; in assay [14], 4.68%; in assay [15], 26.2%; in assay [16], 6.41%; in [17] it was 33.5%; in assay [18] it was 0.43%. Moreover, the figures for the inhibition in assay [19] and in assay [20] were 1.06% and 0.76%, respectively.

The record behind these values is ChEMBL document CHEMBL1961873, “Compounds: GSK PKIS; Assays: Nanosyn kinase panel” (2012).
